Experimental data from PubChem BioAssay AID1159580 (chemical genetic matrix, 2015).
Several values for one entry are separate records, joined by “and”; a condition that tells them apart may be missing. Identical values can stand only once. In all, about 5,500 compounds went through this assay and about 2,000 (36%) were called active. Roughly 18% stayed inconclusive and do not appear here. No stated cut-off is given here; in the data, active means normalized growth mostly below about 0.91 (no sharp cut-off); inconclusive means no clear call, values can overlap the other calls; inactive means mostly above about 0.92. The list shows a part of the results.

Test: chemical genetic growth profiling, strain panel (AID 1159580);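 further: tested at 20 µM; growth read once vehicle control cultures reached saturation at 30 °C; 1 = growth at the plate median or of vehicle wells; lower values mean less growth of the strain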
Details: growth OD

Measured: normalized growth

CC(CCc1ccccc1)NC(C)C(O)c1ccc(O)cc1 (stereo not given)
inactive: S. cerevisiae deletion strains, locus YJR075W, strain HOC1, active compounds read low 1.01 | S. cerevisiae deletion strains, locus YKL009W, strain mrt4, active compounds read low 0.988 | S. cerevisiae deletion strains, locus YKL068W, active compounds read low 0.987 | S. cerevisiae deletion strains, locus YKL085W, strain MDH1 (second series), active compounds read low 0.997 | S. cerevisiae deletion strains, locus YKL085W, strain MDH1, active compounds read low 0.997 | S. cerevisiae deletion strains, locus YKL160W, strain elf1, active compounds read low 1 | S. cerevisiae deletion strains, locus YKL190W, strain CNB1, active compounds read low 0.99 | S. cerevisiae deletion strains, locus YKR001C, strain vps1, active compounds read low 0.97 | S. cerevisiae deletion strains, locus YKR026C, strain gcn3, active compounds read low 1 | S. cerevisiae deletion strains, locus YKR091W, strain srl3, active compounds read low 1 | S. cerevisiae deletion strains, locus YLL001W, strain dnm1, active compounds read low 1.01 | S. cerevisiae deletion strains, locus YLL026W, active compounds read low 1 | S. cerevisiae deletion strains, locus YLL041C, strain sdh2, active compounds read low 0.999 | S. cerevisiae deletion strains, locus YLR027C, strain aat2, active compounds read low 0.994 | S. cerevisiae deletion strains, locus YLR039C, strain RIC1, active compounds read low 1.01 | S. cerevisiae deletion strains, locus YLR058C, strain SHM2, active compounds read low 0.976 | S. cerevisiae deletion strains, locus YLR102C, strain apc9, active compounds read low 0.99 | S. cerevisiae deletion strains, locus YLR113W, strain HOG1, active compounds read low 0.995 | S. cerevisiae deletion strains, locus YLR221C, strain rsa3, active compounds read low 1.02 | S. cerevisiae deletion strains, locus YLR258W, strain gsy2, active compounds read low 1 | S. cerevisiae deletion strains, locus YLR262C, strain YPT6 (second series), active compounds read low 0.96 | S. cerevisiae deletion strains, locus YLR262C, strain YPT6, active compounds read low 0.99 | S. cerevisiae deletion strains, locus YLR268W, strain sec22, active compounds read low 1.04 | S. cerevisiae deletion strains, locus YLR320W, strain mms22, active compounds read low 1.02 | S. cerevisiae deletion strains, locus YLR330W, strain CHS5, active compounds read low 0.997 | S. cerevisiae deletion strains, locus YLR342W, strain FKS1 (second series), active compounds read low 1.01 | S. cerevisiae deletion strains, locus YLR342W, strain FKS1, active compounds read low 1 | S. cerevisiae deletion strains, locus YLR357W, strain rsc2, active compounds read low 0.983 | S. cerevisiae deletion strains, locus YLR370C, strain arc18, active compounds read low 1 | S. cerevisiae deletion strains, locus YLR371W, strain rom2, active compounds read low 0.974 | S. cerevisiae deletion strains, locus YLR384C, strain iki3, active compounds read low 1.01 | S. cerevisiae deletion strains, locus YLR418C, strain cdc73, active compounds read low 0.997 | S. cerevisiae deletion strains, locus YML016C, strain PPZ1, active compounds read low 0.993 | S. cerevisiae deletion strains, locus YML032C, strain rad52, active compounds read low 1 | S. cerevisiae deletion strains, locus YML120C, strain ndi1, active compounds read low 1.01 | S. cerevisiae deletion strains, locus YML124C, strain tub3, active compounds read low 0.982 | S. cerevisiae deletion strains, locus YMR058W, strain fet3, active compounds read low 0.998 | S. cerevisiae deletion strains, locus YMR078C, strain ctf18, active compounds read low 0.987 | S. cerevisiae deletion strains, locus YMR125W, strain sto1, active compounds read low 1.01 | S. cerevisiae deletion strains, locus YMR129W, active compounds read low 0.984 | S. cerevisiae deletion strains, locus YMR205C, strain PFK2, active compounds read low 1.02 | S. cerevisiae deletion strains, locus YMR223W, strain ubp8, active compounds read low 0.989 | S. cerevisiae deletion strains, locus YMR231W, strain pep5, active compounds read low 1 | S. cerevisiae deletion strains, locus YMR263W, strain SAP30, active compounds read low 1.01 | S. cerevisiae deletion strains, locus YMR307W, strain GAS1, active compounds read low 1.05 | S. cerevisiae deletion strains, locus YNL067W, strain RPL9B, active compounds read low 0.995 | S. cerevisiae deletion strains, locus YNL071W, strain lat1, active compounds read low 0.999 | S. cerevisiae deletion strains, locus YNL128W, strain TEP1, active compounds read low 1.01 | S. cerevisiae deletion strains, locus YNL153C, strain GIM3, active compounds read low 1 | S. cerevisiae deletion strains, locus YNL175C, strain NOP13, active compounds read low 1.01 | S. cerevisiae deletion strains, locus YNL183C, strain NPR1, active compounds read low 0.944 | S. cerevisiae deletion strains, locus YNL197C, strain WHI3, active compounds read low 1.01 | S. cerevisiae deletion strains, locus YNL209W, strain ssb2, active compounds read low 1 | S. cerevisiae deletion strains, locus YNL224C, strain SQS1, active compounds read low 1.01 | S. cerevisiae deletion strains, locus YNL233W, strain BNI4, active compounds read low 0.992 | S. cerevisiae deletion strains, locus YNL248C, strain rpa49, active compounds read low 0.991 | S. cerevisiae deletion strains, locus YNL250W, strain rad50, active compounds read low 0.986 | S. cerevisiae deletion strains, locus YNL271C, strain bni1, active compounds read low 0.994 | S. cerevisiae deletion strains, locus YNL298W, strain CLA4, active compounds read low 1.01 | S. cerevisiae deletion strains, locus YNL307C, strain MCK1, active compounds read low 0.987 | S. cerevisiae deletion strains, locus YNL322C, strain KRE1 (second series), active compounds read low 1.01 | S. cerevisiae deletion strains, locus YNL322C, strain KRE1, active compounds read low 0.994 and 0.998 | S. cerevisiae deletion strains, locus YNR049C, strain mso1, active compounds read low 1 | S. cerevisiae deletion strains, locus YNR052C, strain pop2, active compounds read low 1 | S. cerevisiae deletion strains, locus YOL006C, strain TOP1, active compounds read low 0.948 | S. cerevisiae deletion strains, locus YOL012C, strain htz1 1.21 | S. cerevisiae deletion strains, locus YOL147C, strain pex11, active compounds read low 0.99 | S. cerevisiae deletion strains, locus YOR001W, strain rrp6, active compounds read low 0.989 | S. cerevisiae deletion strains, locus YOR061W, strain CKA2, active compounds read low 0.962 | S. cerevisiae deletion strains, locus YOR069W, strain VPS5, active compounds read low 0.996 | S. cerevisiae deletion strains, locus YOR070C, strain gyp1, active compounds read low 0.999 | S. cerevisiae deletion strains, locus YOR080W, strain dia2, active compounds read low 0.994 | S. cerevisiae deletion strains, locus YOR083W, strain WHI5 (second series), active compounds read low 1.01 | S. cerevisiae deletion strains, locus YOR083W, strain WHI5, active compounds read low 1 | S. cerevisiae deletion strains, locus YOR106W, strain vam3, active compounds read low 0.985 | S. cerevisiae deletion strains, locus YOR136W, strain idh2, active compounds read low 0.988 | S. cerevisiae deletion strains, locus YOR144C, strain elg1, active compounds read low 0.992 | S. cerevisiae deletion strains, locus YOR184W, strain ser1, active compounds read low 0.99 | S. cerevisiae deletion strains, locus YOR231W, strain MKK1, active compounds read low 1.02 | S. cerevisiae deletion strains, locus YOR265W, strain rbl2, active compounds read low 1.01 | S. cerevisiae deletion strains, locus YOR270C, strain vph1, active compounds read low 0.979 | S. cerevisiae deletion strains, locus YOR290C, strain snf2, active compounds read low 1.01 | S. cerevisiae deletion strains, locus YOR316C, strain cot1, active compounds read low 0.995 | S. cerevisiae deletion strains, locus YPL051W, strain arl3, active compounds read low 1.02 | S. cerevisiae deletion strains, locus YPL078C, strain atp4, active compounds read low 1 | S. cerevisiae deletion strains, locus YPL106C, strain sse1, active compounds read low 0.977 | S. cerevisiae deletion strains, locus YPL240C, strain hsp82, active compounds read low 1 | S. cerevisiae deletion strains, locus YPL241C, strain CIN2, active compounds read low 0.997 | S. cerevisiae deletion strains, locus YPL256C, strain CLN2, active compounds read low 0.969 | S. cerevisiae deletion strains, locus YPR119W, strain clb2, active compounds read low 0.981 | S. cerevisiae deletion strains, locus YPR141C, strain kar3, active compounds read low 0.976 | S. cerevisiae deletion strains, locus YPR163C, strain tif3, active compounds read low 0.986 | S. cerevisiae deletion strains, locus YPR167C, strain met16, active compounds read low 0.989 | S. cerevisiae deletion strains, strain wtn01, active compounds read low 1 | S. cerevisiae strains, strain wild type, active compounds read low 0.995
